# Test results published in ChEMBL document CHEMBL3988442, “University of Dundee, Small-Polar-MMV Screening Library” (2021).
# Hit rate of the full screen: of about 53,000 compounds, about 900 (1.7%) showed an effect of 50% or more. Only a selection was taken, and strong results are over-represented in it overall.
# System: Mycobacterium tuberculosis
# Assay: Cornell - Phenotypic assay to identify agents that inhibit growth of Mycobacterium tuberculosis
# Assay type: functional
# Design: scale not given: direction of the effect not stated beside the values
# Details: 10 mM as filed; unlikely as a test dose
row,SMILES,Percent Effect [%]
1,CN(C)C(=O)N1CC2(CCNCC2)c2cc(Cl)ccc21.Cl,-44.55
2,COc1ccc(NC(=O)Cn2nc(C)c(C(C)=O)c2C)cc1,109.6
3,Cc1ccc2c(c1)[C@@H](CC(=O)N(C)C)CCO2,3.607
4,Cc1nn(C)c(N(C)C)c1CNCC(O)COc1ccccc1.Cl (stereo not given),25.02
5,CCOC(=O)Cn1nnnc1-c1ccccc1,99.52
6,Cc1ccc(-c2nc(CC(=O)NCC3CCOC3)cs2)o1 (stereo not given),19.26
7,Cc1cnn(CC(C)NCc2csc(-c3cccs3)n2)c1 (stereo not given),3.673
8,Fc1cccc(N2CCCC3(CN(Cc4ccco4)CCO3)C2)c1.O=C(O)C(F)(F)F.O=C(O)C(F)(F)F (stereo not given),14.41
9,CNCCCNc1nc(C2CCCC2)nc2c1cnn2C,15.27
10,CCc1noc(CN(Cc2ccc3c(c2)OCO3)C2CCCC2)n1,1.573
11,O=C(NCCCn1ccnc1)N1CCN(c2cccs2)CC1,78.28
12,CC(=O)N1CCCC1c1cccc(Oc2ccccc2F)n1 (stereo not given),16.34
13,O=C(c1cscn1)N1CC[C@H]2[C@@H]1CCC(=O)N2c1ccccc1,102.6
14,CC[C@H](Nc1nc(C(C)C)nc2c1cnn2C)c1ccccc1,70.75
15,CSCC[C@H](NC(=O)CCn1ccc2c(Cl)cccc21)C(=O)O,15.96
16,O=C(CN1CCC(c2ccccc2)CC1)NCc1cc2n(n1)CCNC2,-6.243
17,c1ccc(-c2cc(CN3C[C@H]4CC[C@H]3C4)on2)cc1,18.4
18,COCC[C@]1(O)CCN(Cc2nc(C)cs2)C[C@H]1C,-15.54
19,Cc1ccc(CN(CCN(C)C)Cc2c(C)nc3sccn23)o1.O=C(O)CC(O)(CC(=O)O)C(=O)O,26.14
20,Cc1cnc(C)c(N2CCC(C(=O)O)(n3ccc(C(C)(C)C)n3)CC2)n1,5.905
21,O=C(NC(CO)CO)c1coc(COc2cccc(F)c2)n1,-12.31
22,O=C(N[C@@H]1CCC[C@@H](N2CCCC2)[C@@H]1O)c1cnn2cccnc12,-2.756
23,COc1ccc(-c2cc(C3CCCNC3)ccn2)cc1.Cl (stereo not given),13.34
24,CN1C(=O)CCCC12CCCN(Cc1cccs1)C2.O=C(O)C(F)(F)F (stereo not given),15.82
25,Cc1ncsc1CNc1cccc(OCCN2CCCC2)c1,16.77

row,SMILES,Percent Effect [%]
1,CCn1nc(C)c2nc(C)nc(NC3CCCC3)c21,42.26
2,CC1(c2ccccc2)CCCN(Cc2cncn2C2CC2)C1 (stereo not given),-6.001
3,NC(=O)C1CCN(C(=O)NC2CCc3cc(F)ccc32)CC1 (stereo not given),-2.777
4,Cn1ccc(-c2cc(C(=O)N3CCOCC3)c3ccccn23)n1,-21.75
5,CCCOc1cc(F)ccc1NC(=O)NCc1noc(C)n1,7.548
6,O=C(c1cc(-n2cccn2)ccn1)N(CC(F)(F)F)C1CCCC1,17.65
7,CC(CN1CCOCC1)NC(=O)NCc1cccs1 (stereo not given),-17.54
8,COC(=O)C(NC(=O)COC1CCCC1)c1cc(F)ccc1F (stereo not given),63.8
9,COc1cc(C)nc(N2CCN(C(=O)c3ccn(C)c(=O)c3)CC2)n1,29.4
10,CCOc1c(Br)cc(C2C3=C(COC3=O)Nc3[nH]nc(C)c32)cc1OC (stereo not given),33.99
11,CN(C)C(=O)CN1CCCC(c2nccnc2-c2cccc(Cl)c2)C1 (stereo not given),27.94
12,Cc1nn(C)c(N(C)C)c1CNCc1nnc2n1CCCCC2.Cl,67.58
13,O=C(O)c1ccc(S(=O)(=O)Nc2c(F)cccc2-n2cccn2)cc1,7.087
14,Cc1cc(C)n(CC2CCCN2CCCc2nc3ccccc3o2)n1 (stereo not given),14.18
15,CNC(=O)C1CN(C(=O)c2cccs2)CCN(S(C)(=O)=O)C1 (stereo not given),18.15
16,Cc1nn(C)c2c(=O)n(CC(=O)NCCC(C)C)ccc12,2.416
17,CN(CCNC(=O)c1cnc(-c2ccccc2)nc1)S(C)(=O)=O,-18.18
18,Cc1ccc(CN2CCCC2(C(N)=O)c2cnccn2)c(C)c1 (stereo not given),-1.756
19,CN(C)CCNC(=O)CC1CCN(c2cccnn2)CC1,8.308
20,CC(C)CNC(=O)C[S+]([O-])Cc1csc(C2CCCCC2)n1 (stereo not given),18.38
21,CCCS(=O)(=O)NCCn1ccc(-c2cccs2)n1,-17.91
22,Cc1ccc(Oc2cc(F)ccc2O[C@@H]2CCC[C@@H](N)[C@H]2O)cc1,30.66
23,O=C(NCCNc1cc(-n2cccc2)ncn1)c1cccs1,57.48
24,COCCS(=O)(=O)c1ncc(CN(C)CC(C)C)n1Cc1ccccc1,-3.776
25,Cc1nc(CN2CCC3(C2)CN(C(=O)c2ccc[nH]2)C3)cs1,9.497

row,SMILES,Percent Effect [%]
1,CCc1cnc(NC(=O)NC2CCN(C3CCCC3)CC2)s1,-3.242
2,CNC(=O)C1(C)CN(c2nnc(C)c3ccccc23)CCO1 (stereo not given),14
3,Cc1ccccc1N1CCN(c2ccncn2)C(C)C1 (stereo not given),16.47
4,Nc1ncc(-c2ccc(Cl)cc2)c(C2CCCNC2)n1 (stereo not given),-8.441
5,CCC1CN(CCNS(C)(=O)=O)c2ccccc2O1 (stereo not given),23.74
6,CCOc1cccc(CNc2cccc(C(=O)OC)c2)c1O,2.238
7,COC(=O)Cn1ccc(NS(=O)(=O)c2ccc3c(c2)CCC3)n1,-1.96
8,Cn1cc(CN2CCC(c3ccncc3)CC2)cn1,9.056
9,O=C(O)C(F)(F)F.O=C(O)C(F)(F)F.c1c(CN2CCCC2)nc2n1CCN(C1CCOCC1)C2,3.362
10,Cc1nn(C)c2nc(-c3ccccn3)nc(NCCCOC(C)C)c12,64.07
11,CCC[C@H]1CN(c2nc(CO)cs2)C[C@@H]1NC(=O)C1CCC1,52.87
12,C[C@H](NC(=O)OC(C)(C)C)c1nnc(S(=O)(=O)Cc2cccc(F)c2)o1,-26.24
13,Fc1cccc(CN2CCC(c3noc(-c4ccncc4)n3)CC2)c1F,8.868
14,Cc1cc(C(F)(F)F)n2nc(C3CCN(S(=O)(=O)N(C)C)CC3)cc2n1,-8.533
15,CN1CCC(N(C)C(=O)c2cnc3c(cnn3C3CCCC3)c2)CC1,15.63
16,Cc1cc(CC(=O)NC2CCCN(Cc3ccccc3)C2=O)n[nH]1 (stereo not given),-5.186
17,CCc1cc(-c2ccnc3c2ccn3C)nc(N2CCOCC2)n1,3.05
18,Cc1nc(N)cc(C2(C)CCCNC2)n1 (stereo not given),52.22
19,CC(=O)NCCNC(=O)CCn1c(C)cc2ccccc21,15.36
20,Cn1c(CCN2CCN(c3ccc(O)cc3)CC2)nc2ccccc21,103.8
21,CC(=O)NCc1cc2n(n1)CCN(Cc1cccc(Cl)c1Cl)C2,13.71
22,CN1CC2(CCCN(Cc3cccc(CCN)c3)C2)OC1=O (stereo not given),4.729
23,CO[C@@H]1CC[C@@H](NS(=O)(=O)c2cn(C)nc2C)[C@H]1O,50.32
24,COCC(O)CN(C)C(=O)NCc1ccc(-c2ccn[nH]2)cc1 (stereo not given),-4.972
25,Cn1cc(CN2CCCC23CCN(c2nc4ccccc4s2)CC3)cn1,13.88

row,SMILES,Percent Effect [%]
1,CCC1C(=O)NCCN1c1nccc(C)n1 (stereo not given),-0.2663
2,Cn1c(=O)c2c(c3ccccc31)OC(C)(C)CC2,17.08
3,Cn1ccc(-c2cc(C(=O)N3CCC(C(N)=O)CC3)c3ccccn23)n1,11.2
4,O=C(Nc1cccc(N2CCCC2)c1)C1CCCN1c1nccs1 (stereo not given),57.22
5,COc1ccc(-c2nc(CNC(C)Cn3cccn3)cs2)cc1 (stereo not given),49.5
6,Cc1nnc(C2Cc3ccccc3CN2Cc2ncc(Cl)n2C)o1 (stereo not given),-18.28
7,Cc1cc(=O)[nH]c(NC2CCN(S(=O)(=O)c3ccccc3)CC2)n1,26.85
8,Cn1c(Cn2cccn2)nnc1C1CCN(Cc2cccnc2)CC1,-9.114
9,COc1cccc(C2CC(=O)Nc3nc(N4CCOCC4)sc32)c1OC (stereo not given),84.05
10,CC(C)N(CCNc1nc(C2CCCC2)nc2c1cnn2C)C(C)C,95.65
11,CCn1cncc1CNc1ccc(-c2nc(CC(C)C)no2)cn1,11.21
12,CC(=O)N1CCC(c2nccnc2Nc2ncc(C)s2)CC1,21.23
13,O=C(Nc1ccccc1-c1cccs1)N1CCN(CC(F)F)CC1,-4.883
14,CC(C)Nc1nc(C(=O)Nc2ccccn2)cs1,27.58
15,CCCC(=O)N(CCCN1CCOCC1)c1nc2c(F)cccc2s1.Cl,7.328
16,CS(=O)(=O)C1CCN(S(=O)(=O)c2ccc(F)c(F)c2)CC1,25.65
17,O=C(CNc1cc2c(cc1Cl)OCCCO2)NCc1ccc(F)cc1,-2.409
18,Cc1ccc([C@]2(O)CC[C@H]3CN(Cc4cccc(Cl)c4Cl)C[C@H]32)nc1.O=C(O)CC(O)(CC(=O)O)C(=O)O,69.29
19,CC(C)=CCCC(C)(O)c1cc(C(N)=O)no1 (stereo not given),37.88
20,Cc1c(C(=O)N2CCN(C)CC2)n(C)c2ccc(Cl)cc12,29.74
21,c1cncc(Cc2nnc3n2CCN(CC2CCOC2)CC3)c1 (stereo not given),8.69
22,OC1(CN2CCC(Cc3ncccn3)CC2)CCOCC1,-20.94
23,NC(=O)c1ccc(C2CCCN2C(=O)CCc2nc3ccccc3s2)s1 (stereo not given),-11.96
24,CN(C)C(=O)C1CN(Cc2ccc(C#N)cc2F)c2ccccc2O1 (stereo not given),104.6
25,Cc1nc(CN2C[C@H]3C[C@H](C(=O)NCC4CC4)N(C)[C@H]3C2)cs1.O=C(O)C(F)(F)F.O=C(O)C(F)(F)F.O=C(O)C(F)(F)F,-25.01
